This is an account of results in PubChem BioAssay.

The nature of one assay: binders of probe aFSTL3 on microarray, primary screen, stem cell growth factor project, biochemical, small-molecule microarray, fluorescence 635/667 (AID 1064).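 Note: measures binding of the biotinylated anti-FSTL3 antibody to printed compounds.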 Conditions: higher = more signal.
The compound `C=C(COC)C(=O)CC[C@H](OC(=O)c1ccccc1-c1ccccc1C(=O)O)c1cccc(OCCO)c1` had a composite z-score of -0.102.
The compound `COC(=O)C(CC#Cc1ccc2c(c1)[C@]1(C(=O)N2)[C@H](C(=O)N2CCCCCCC2)[C@H]2C(=O)O[C@H](c3ccccc3)[C@H](c3ccccc3)N2[C@@H]1c1ccc(O)cc1)C(=O)OC` yielded a composite z-score of 0.565.
The same measure, in the same setting: the value for `CCCC[C@H]1OB(O)C[C@H]2C1=C(COC)C[C@H]1C(=O)N(Cc3ccccc3)C(=O)[C@H]12` was -0.193.
Same read-out and setting: under `COCCOC(=O)N1C(=O)[C@@]2(c3cc(C#CCCO)ccc31)[C@H](C(=O)N1CCCCCCC1)[C@H]1C(=O)O[C@H](c3ccccc3)[C@H](c3ccccc3)N1[C@@H]2c1ccc(O)cc1` stands 2.61; under `Cc1ccc(S[C@]2(C(=O)O)CC(=O)N(Cc3ccccc3)[C@@H]2c2ccc(CO)cc2)cc1`, 0.58; under `COCCOC(=O)N1C(=O)[C@@]2(c3cc(C#CCNC(N)=O)ccc31)[C@H](c1ccc(OCCO)cc1)N1[C@H](c3ccccc3)[C@H](c3ccccc3)OC(=O)[C@H]1[C@@H]2C(=O)Nc1nc2ccccc2s1`, 1.02.
Same read-out and setting: under `C=CC[C@@]12N=C(c3ccc(OCCCO)cc3)O[C@@H]1c1ccccc1CN(Cc1ccccc1)C2=O` stands 1.36.
In turn, `O=C(NCC(O)CO)[C@]1(Cc2ccccc2)N=C(c2ccc(OCCCO)cc2)O[C@@H]1c1ccccc1` (stereo partly specified) displayed a composite z-score of 1.09.
Still for that read-out and setting: under `C=CCNC(=O)[C@H]1[C@@H]2C(=O)O[C@@H](c3ccccc3)[C@@H](c3ccccc3)N2[C@@H](c2ccccc2OCCO)[C@]12C(=O)N(C(=O)OCCOC)c1ccc(C#CCNC(N)=O)cc12` stands 0.173.
For `C=CCC(OC(C)=O)[C@@H]1[C@@H](N(Cc2cccc3ccccc23)C(=O)Cc2ccc(F)cc2)c2cc(OCCCO)ccc2N1C(=O)Cc1ccc2ccccc2c1` (stereo partly specified), the composite z-score was -0.154.
`COC(=O)c1ccc(C#CC(NP(=O)(c2ccccc2)c2ccccc2)c2ccccc2)cc1` (stereo unspecified) registered a composite z-score of 0.301.
For the compound `C[C@H]1COC(=O)[C@H](Cc2ccccc2)NC(=O)[C@@H](C)COC(=O)[C@H](Cc2ccccc2)NC1=O`, the composite z-score is -0.275.
On the same count and under the same terms, under `CCOC(=O)C[C@H]1[C@H](OC(=O)c2cc3ccccc3oc2=O)[C@@H](NC(=O)C2CCCCC2)c2cc(OCCCO)ccc2N1C(=O)c1ccc2ccccc2n1` stands -0.662; under `COc1cccc([C@@H]2[C@@H](C)CC[C@H]3C(=O)N(C)[C@@H](C(C)C)C(=O)N23)c1`, -0.413.
The same measure, in the same setting: under `COCC(=C=CC[C@H](O)c1ccc(OCCO)cc1)C[C@H](O)c1ccccn1` stands -0.103.
The compound `C=C(CCCC)C(=O)CC[C@@H](OC(=O)c1cccnc1)c1cccc(OCCO)c1` displayed a composite z-score of 0.116.
On the same count and under the same terms, the value for `CC(C)NC(=O)[C@@]1(Cc2ccccc2I)c2ccccc2C(=O)N(C2CCCCC2)[C@H]1c1ccc(CO)cc1` was -0.107.
The same measure, in the same setting: under `NC(=O)[C@H]1[C@@H]2C(=O)O[C@@H](c3ccccc3)[C@@H](c3ccccc3)N2[C@@H](c2ccc(O)cc2)[C@]12C(=O)Nc1ccc(C#CCCO)cc12` stands 0.545; under `C=CCNC(=O)[C@@H]1[C@H]2C(=O)O[C@H](c3ccccc3)[C@H](c3ccccc3)N2[C@H](c2ccc(OCCO)cc2)[C@@]12C(=O)N(C(=O)OCCOC)c1ccc(C#CC3(O)CCCCCC3)cc12`, 1.33.
On the same count and under the same terms, the value for `CSCC[C@@H]1NC(=O)CC=C[C@@H](C)COC(=O)[C@H](CCSC)NC(=O)CC=C[C@@H](C)COC1=O` was -0.678; that for `COC(=O)[C@@]1(Cc2ccc(OC)cc2)[C@H]2c3cc(C(=O)N(C)C)n(CCc4ccc(OC)c(Br)c4)c3C[C@H]2CN1C(=O)c1ccccc1` was 1.53.
The compound `C#C[C@H](O[Si](C#Cc1ccccc1)(C(C)C)C(C)C)c1ccccc1` yielded a composite z-score of -0.16.
Same read-out and setting: under `COCCCNC(=O)[C@@H]1c2ccccc2C(=O)N(CC23CC4CC(CC(C4)C2)C3)[C@H]1c1ccc(CO)cc1` stands 0.621; under `C[C@H]1C2[C@H](Cc3ccccc3)NC(=O)[C@]23C(=O)N[C@H](Cc2ccccc2)C(=O)N[C@@H](Cc2ccccc2)C(=O)NC/C=C\C/C=C/C3[C@@H]2O[C@]12C` (stereo partly specified), -0.446; under `CO[C@]12C=C(Br)[C@@H](C[C@@H]1c1ccccc1)[C@@]1(CO1)C2=O`, -0.407.
The same measure, in the same setting: the value for `CO[C@H]1COC(=O)[C@@H](C)COC(=O)[C@H](Cc2ccccc2)NC(=O)CC=C[C@H]1C` was -0.678.

Another assay in a line: binders from COS7 lysate, DM2A8 probe, primary screen, torsin A project, cell lysate, small-molecule microarray, fluorescence 635/667 (AID 1065). Conditions: higher = more signal, COS7 lysate expressing mutant human TOR1A.
Take `C=CC[C@@]1(C(=O)NCC(O)CO)N=C(c2ccc(OCCCO)cc2)O[C@@H]1c1ccccc1CN=[N+]=[N-]` (stereo partly specified): the composite z-score is 0.674.
Consider `CO[C@H]1COC(=O)[C@@H](C)NC(=O)CC=C[C@@H](C)[C@H](OC)COC(=O)CC=C[C@@H]1C`, for which the composite z-score was found to be 1.95.
Same read-out and setting: under `CC(C)C[C@@H]1NC(=O)[C@H]2C[C@@H](C(=O)NCCCCCC[N+](C)(C)C)[C@@H](c3ccc(O)cc3)N2C1=O` stands 0.64.
For `Cc1ccc(S(=O)(=O)N[C@H]2COC(=O)CC=C[C@H](C)COC(=O)N[C@@H](C)C(=O)CC=C[C@@H]2C)cc1`, the composite z-score turned out to be 1.16.
Still for that read-out and setting: under `C#CCCCON=C1C[C@@H](O)[C@@H](O)[C@@H]2[C@@H]3C(=O)N(Cc4ccc5c(c4)OCO5)C(=O)[C@@H]3CC[C@@H]12` stands -0.022; under `CO[C@H]1COC(=O)[C@@H](OCc2ccccc2)C=C[C@H](C)[C@@H](OC)COC(=O)[C@H](OCc2ccccc2)C=C[C@@H]1C`, -0.144.
On to `COCCOC(=O)N1C(=O)[C@@]2(c3cc(C#CCCO)ccc31)[C@H](c1ccc(OCCO)cc1)N1[C@H](c3ccccc3)[C@H](c3ccccc3)OC(=O)[C@H]1[C@@H]2C(=O)NC[C@H](O)c1ccccc1`, for which the composite z-score turned out to be 1.04.
Same read-out and setting: the value for `NC(=O)NCC#Cc1ccc2c(c1)[C@]1(C(=O)N2)[C@H](c2ccccc2OCCO)N2[C@H](c3ccccc3)[C@H](c3ccccc3)OC(=O)[C@H]2[C@@H]1C(=O)N1CCN(c2ncccn2)CC1` was 0.195; that for `COCCOC(=O)N1C(=O)[C@@]2(c3cc(C#CCCO)ccc31)[C@H](c1ccc(O)cc1)N1[C@H](c3ccccc3)[C@H](c3ccccc3)OC(=O)[C@H]1[C@@H]2C(=O)Nc1nc2ccccc2s1` was 0.184; that for `C=C(COC)C(=O)CC[C@H](OC(=O)c1ccccc1-c1ccccc1C(=O)O)c1cccc(OCCO)c1` was 1.15.
On the same count and under the same terms, under `COC(=O)C(CC#Cc1ccc2c(c1)[C@]1(C(=O)N2)[C@H](C(=O)N2CCCCCCC2)[C@H]2C(=O)O[C@H](c3ccccc3)[C@H](c3ccccc3)N2[C@@H]1c1ccc(O)cc1)C(=O)OC` stands -1.17; under `CCCC[C@H]1OB(O)C[C@H]2C1=C(COC)C[C@H]1C(=O)N(Cc3ccccc3)C(=O)[C@H]12`, 0.323; under `COCCOC(=O)N1C(=O)[C@@]2(c3cc(C#CCCO)ccc31)[C@H](C(=O)N1CCCCCCC1)[C@H]1C(=O)O[C@H](c3ccccc3)[C@H](c3ccccc3)N1[C@@H]2c1ccc(O)cc1`, 1.22.
The same measure, in the same setting: under `Cc1ccc(S[C@]2(C(=O)O)CC(=O)N(Cc3ccccc3)[C@@H]2c2ccc(CO)cc2)cc1` stands 0.131; under `COCCOC(=O)N1C(=O)[C@@]2(c3cc(C#CCNC(N)=O)ccc31)[C@H](c1ccc(OCCO)cc1)N1[C@H](c3ccccc3)[C@H](c3ccccc3)OC(=O)[C@H]1[C@@H]2C(=O)Nc1nc2ccccc2s1`, 0.208; under `C=CC[C@@]12N=C(c3ccc(OCCCO)cc3)O[C@@H]1c1ccccc1CN(Cc1ccccc1)C2=O`, 0.845.
For `O=C(NCC(O)CO)[C@]1(Cc2ccccc2)N=C(c2ccc(OCCCO)cc2)O[C@@H]1c1ccccc1` (stereo partly specified), the composite z-score worked out at 2.15.
The same measure, in the same setting: the value for `C=CCNC(=O)[C@H]1[C@@H]2C(=O)O[C@@H](c3ccccc3)[C@@H](c3ccccc3)N2[C@@H](c2ccccc2OCCO)[C@]12C(=O)N(C(=O)OCCOC)c1ccc(C#CCNC(N)=O)cc12` was 0.912; that for `C=CCC(OC(C)=O)[C@@H]1[C@@H](N(Cc2cccc3ccccc23)C(=O)Cc2ccc(F)cc2)c2cc(OCCCO)ccc2N1C(=O)Cc1ccc2ccccc2c1` (stereo partly specified) was 0.154; that for `COC(=O)c1ccc(C#CC(NP(=O)(c2ccccc2)c2ccccc2)c2ccccc2)cc1` (stereo unspecified) was -0.214.
On the same count and under the same terms, the value for `C[C@H]1COC(=O)[C@H](Cc2ccccc2)NC(=O)[C@@H](C)COC(=O)[C@H](Cc2ccccc2)NC1=O` was 0.381.
On the same count and under the same terms, under `CCOC(=O)C[C@H]1[C@H](OC(=O)c2cc3ccccc3oc2=O)[C@@H](NC(=O)C2CCCCC2)c2cc(OCCCO)ccc2N1C(=O)c1ccc2ccccc2n1` stands 0.0931.
Compound `COc1cccc([C@@H]2[C@@H](C)CC[C@H]3C(=O)N(C)[C@@H](C(C)C)C(=O)N23)c1` had a composite z-score of 0.353.
Same read-out and setting: under `COCC(=C=CC[C@H](O)c1ccc(OCCO)cc1)C[C@H](O)c1ccccn1` stands 0.628.
Compound `C=C(CCCC)C(=O)CC[C@@H](OC(=O)c1cccnc1)c1cccc(OCCO)c1` gave a composite z-score of 0.908.
The same measure, in the same setting: under `CC(C)NC(=O)[C@@]1(Cc2ccccc2I)c2ccccc2C(=O)N(C2CCCCC2)[C@H]1c1ccc(CO)cc1` stands 0.072; under `NC(=O)[C@H]1[C@@H]2C(=O)O[C@@H](c3ccccc3)[C@@H](c3ccccc3)N2[C@@H](c2ccc(O)cc2)[C@]12C(=O)Nc1ccc(C#CCCO)cc12`, -0.831.
On to `C=CCNC(=O)[C@@H]1[C@H]2C(=O)O[C@H](c3ccccc3)[C@H](c3ccccc3)N2[C@H](c2ccc(OCCO)cc2)[C@@]12C(=O)N(C(=O)OCCOC)c1ccc(C#CC3(O)CCCCCC3)cc12`, for which the composite z-score was found to be 1.16.
On the same count and under the same terms, under `CSCC[C@@H]1NC(=O)CC=C[C@@H](C)COC(=O)[C@H](CCSC)NC(=O)CC=C[C@@H](C)COC1=O` stands 1.31.
Same read-out and setting: under `COC(=O)[C@@]1(Cc2ccc(OC)cc2)[C@H]2c3cc(C(=O)N(C)C)n(CCc4ccc(OC)c(Br)c4)c3C[C@H]2CN1C(=O)c1ccccc1` stands 0.323; under `C#C[C@H](O[Si](C#Cc1ccccc1)(C(C)C)C(C)C)c1ccccc1`, -0.232.
Still for that read-out and setting: the value for `COCCCNC(=O)[C@@H]1c2ccccc2C(=O)N(CC23CC4CC(CC(C4)C2)C3)[C@H]1c1ccc(CO)cc1` was 0.173; that for `C[C@H]1C2[C@H](Cc3ccccc3)NC(=O)[C@]23C(=O)N[C@H](Cc2ccccc2)C(=O)N[C@@H](Cc2ccccc2)C(=O)NC/C=C\C/C=C/C3[C@@H]2O[C@]12C` (stereo partly specified) was 0.107; that for `CO[C@]12C=C(Br)[C@@H](C[C@@H]1c1ccccc1)[C@@]1(CO1)C2=O` was 0.215.
The compound `CO[C@H]1COC(=O)[C@@H](C)COC(=O)[C@H](Cc2ccccc2)NC(=O)CC=C[C@H]1C` showed a composite z-score of 0.995.
